HT1080 IDH1KD tx: HT-1080 IDH1 knockdown cell toxicity (counter line); 360,000 tested, 2% active; AID 686971; HT-1080 IDH1 knockdown viability, ATP luminescence, 48 h; Potency, µM (series often up to 46.1 µM), for the others: at the top dose activity, negative = toxicity, most hits filed as cytotoxic;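 also: 0% = DMSO wells and -100% = cell-free medium wells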
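Assay cells: HT-1080 with IDH1 knockdown, 750 per well, RPMI/5% FBS. Exposure: 48 h at 37 °C following 2 h pre-incubation. Read: CellTiter-Glo luminescence; fitted concentration-response, curve class assigned.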
DT40 TDP1 CPT: growth inhibition of DT40 Tdp1-/-;hTDP1 cells with camptothecin (screen for TDP1 inhibitors); chicken DT40 Tdp1-/-;hTDP1 cells + 20 nM CPT, ATP luminescence, 48 h; Potency, µM (highest dose often 46.2 µM), for the others: top-dose activity change, negative = growth inhibition, usual class: inhibitors; 420,000 tested, 12% active; AID 686979; also: nearly all actives have a fitted effect of over 55% in size
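Cell growth measured by CellTiter-Glo luminescence after a minimum 48 h, 37 C compound exposure with 20 nM CPT in Tdp1-knockout DT40 cells stably expressing hTDP1, seeded 400/well; qHTS titration format.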
KB-V1 MDR tox: KB-V1 MDR subline cytotoxicity; KB-V1 MDR cells viability, CellTiter-Glo, 72 h; Potency, µM (doses to about 46.1 µM), actives largely listed as cytotoxic; 400,000 tested, 3.4% active; AID 1347076; also: nearly all actives have a fitted effect of over 60% in size
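KB-V1 cells (P-gp-expressing MDR subline of KB-3-1) in phenol-red-free DMEM with 10% FBS were exposed to library compounds over a concentration series for 72 h at 37 degrees C. Viability read by CellTiter-Glo luminescence; concentration-effect curves fitted after normalization.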
KB-3-1 cytotox: KB-3-1 parental cell cytotoxicity. 400,000 tested, 1.4% active. KB-3-1 viability, CellTiter-Glo ATP luminescence, 72 h. Potency, µM (titrated, usually from 46.1 µM), hits mostly cytotoxic; also: nearly all actives have a fitted effect of over 60% in size
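Screening of KB-3-1 cells (DMEM, 10% FBS, phenol-red free) ran from lowest to highest compound concentration; after 72 h at 37 °C viability was read luminescently and curves fitted.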
DT40 TDP1 no CPT: qHTS for Inhibitors of human tyrosyl-DNA phosphodiesterase 1 (TDP1): qHTS in cells in absence of CPT; DT40 Tdp1-/- hTDP1 cells, no CPT, ATP luminescence, 48 h; Potency, µM (top dose mostly 46.2 µM), for inactives: at the highest dose activity change, negative = growth inhibition, most hits filed as inhibitors; AID 686978, 2013; 420,000 tested, 15% active; also: nearly all actives have a fitted effect of over 55% in size
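Luminescent ATP content (CellTiter-Glo) served as the growth readout. Knockout chicken DT40 cells expressing human TDP1 were exposed to compounds without camptothecin for a minimum 48 hr at 37 °C.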
HT1080NT lethal: kills 2HG-producing HT-1080-NT fibrosarcoma cells; Potency, µM (series often up to 46.1 µM), for the others: at the highest dose activity, negative = less viability, hits mostly cytotoxic; HT-1080-NT fibrosarcoma viability, CellTiter-Glo ATP luminescence, 48 h; AID 686970; 360,000 tested, 1.6% active;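 also: NT is the 2HG producing partner of a matched IDH1 knockdown line; 0% = DMSO-treated cells and -100% = media-only wells without cells; nearly all actives have a fitted effect of over 55% in size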
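Viability of the 2HG-overproducing fibrosarcoma line after 48 hours of compound exposure at 37 degrees C was determined by luminescence with CellTiter-Glo, and concentration-effect curves were then fitted and categorized.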
An asterisk follows results filed as active; i = inactive; ? = inconclusive; / = no result shown; [ ] = dose if it differs, or a comment. A selection: hits, their analogues and other compounds. The true share with any hit is near 19%. Calls follow the shape of the dose curve; as a rule, active = well fitted curve in the direction sought with a large enough effect; inconclusive = small, poorly fitted or top-dose-only effect, or another doubt; inactive = no such curve, though single readings can be large; an effect the other way counts as inactive or inconclusive. Unless noted, % is scaled to controls: 0 for no effect and ±100 for the full control effect; potency is read from the fitted curve at half-maximal effect.

SMILES	HT1080 IDH1KD tx	DT40 TDP1 CPT	KB-V1 MDR tox	KB-3-1 cytotox	DT40 TDP1 no CPT	HT1080NT lethal
Cc1ccc2c(c1)N(CC(=O)NC1CCC(C)CC1)C(=O)CO2 (stereo not drawn)	1%	-17%	i	i	-4%	4%
CN(CC(=O)Nc1ccc(Cl)c(C(F)(F)F)c1)CC(=O)NC1CCCCC1	-22%	16µM*	i	i	?	-14%
O=C(Nc1ccncc1)c1cc(C2CCCCN2C(=O)CCCc2ccccc2)on1 (stereo not drawn)	-9%	16µM*	i	i	15µM*	0%
Cc1cc2nc(/C=C/c3cccnc3)[nH]c2cc1C	0.58µM*	0.018µM*	0.26µM*	1.2µM*	0.018µM*	0.52µM*
CC(C)n1nccc1NC(=O)COC(=O)c1ccc(NC(N)=O)cc1	11%	-2%	i	i	?	-1%
COc1cccc(CNC(=O)CSc2nnc(C)c3c(C)n(-c4ccccc4)nc23)c1	/	?	i	i	18µM*	/
CCOC(=O)N1CCN(C(=O)/C=C/c2c(C)nn(-c3ccc(F)cc3)c2Cl)CC1	0%	?	?	i	13µM*	7%
COc1cc(Cl)c(C)cc1NC(=O)CCn1cnc2onc(-c3ccc(F)cc3)c2c1=O	/	18µM*	i	i	?	/
CCN(Cc1ccccc1)c1ccc(/C=N/NC(=O)c2cccc(S(=O)(=O)N3CCOCC3)c2)cc1	21µM*	?	?	?	13µM*	?
CC(=O)O[C@H]1[C@@H](O)[C@H](O)[C@H](Oc2c(O)c(C)c3c4c2[C@@H](C)CC[C@@H]4[C@@H](C)C[C@H]3C=C(C)C)O[C@H]1C	?	?	26µM*	?	18µM*	?
O=C(O)c1ccc(NCc2cccs2)cc1	4%	10%	i	i	16%	2%
CC(C)NC(=O)C1(C)Cc2c(-c3cccc(C(F)(F)F)c3)ccnc2O1 (stereo not drawn)	0%	18µM*	i	i	12µM*	8%
COc1ccc(C(=O)N(C)CCCC2CCCC2)cc1OC1CCN(C(C)=O)CC1	-5%	?	/	/	16µM*	0%
C=CCNC(=O)/C(=C\c1ccc2c(c1)OCO2)NC(=O)c1ccc(Br)cc1	-3%	-22%	23µM*	i	2%	-8%
COc1ccc(Nc2nc(N)nc(CN3CCC(C)CC3)n2)cc1	-4%	1%	i	i	-6%	6%
O=C(Nc1ccc(N2CCCC2)cc1)c1ccccc1F	-21%	10µM*	?	i	?	-19%
O=[N+]([O-])c1cccc(/C=N\N=C2c3ccccc3-c3ccccc32)c1O	6%	?	18µM*	?	16µM*	3%
Cc1[nH]c(=S)[nH]c(=O)c1CCOc1ccccc1	-3%	-28%	?	?	?	-17%
COc1ccc2nc(NC(=O)Nc3cccc4ccccc34)sc2c1	?	?	i	i	18µM*	?
Cc1cccc(C)c1C(O)c1ncc(-c2cccc(C(F)(F)F)c2)[nH]1 (stereo not drawn)	?	?	i	i	?	?
OC1CCN(C(=S)Nc2ccc(Oc3ccccc3)cc2)CC1	-9%	-13%	i	i	?	-1%
CCC(C)c1ccc(N(CC(=O)NC(C)(C)C)C(=O)CNC(=O)c2cccs2)cc1 (stereo not drawn)	-17%	?	i	i	18µM*	-13%
CC(C)[C@H](NC(=O)N1c2ccccc2NC(=O)[C@@H]1C(C)C)C(=O)N[C@H](Cc1ccccc1)C(=O)O	9%	3%	i	i	0%	7%
Cc1cc(NC(=O)CCC(=O)N(c2ccccc2C)C(C(=O)NC2CCCC2)c2ccccc2)no1 (stereo not drawn)	?	?	i	i	?	-8%
CCN(c1ccccc1)S(=O)(=O)c1cc(C(=O)Nc2ccc(Br)cc2)ccc1F	?	21µM*	?	?	21µM*	?
SMILES	HT1080 IDH1KD tx	DT40 TDP1 CPT	KB-V1 MDR tox	KB-3-1 cytotox	DT40 TDP1 no CPT	HT1080NT lethal
COc1ccc(/C=C/C(=O)NCC2Cc3cc(Cl)cc(-c4ncccn4)c3O2)cc1 (stereo not drawn)	/	-6%	/	/	-15%	/
CC(C)=CNNC(=O)c1ccc(O)cc1	/	2%	i	i	4%	/
COc1cc(OC)c2c(C)cc(=O)oc2c1	0%[9.24 µM]	10%	i	?	4%	0%
Cc1onc(-c2ccccc2Cl)c1C(=O)Nc1cccc2nsnc12	-2%	?	i	i	?	2%
COc1ccc(CCNC(=O)c2cc(COc3c(C)cccc3C)on2)c(OC)c1	12%	23µM*	/	/	-27%	0%
Cn1c(N)c(C(=O)CSc2nc3ccccc3[nH]2)c(=O)n(C)c1=O	0%	-12%	i	i	-4%	7%
Cc1cc(Oc2ccc3ccccc3c2)nc(SCC(=O)c2ccccc2)n1	-18%	21µM*	16µM*	18µM*	18µM*	3%
Cc1nc2cccnc2n1-c1cccc(C(=O)N2CCN(c3ccc(Cl)cc3)CC2)c1	/	5.8µM*	i	12µM*	2.6µM*	/
CCc1ccccc1NC(=O)C1CCN(S(=O)(=O)c2ccc(N3CCCC3=O)cc2)CC1	1%	-28%	i	i	-38%	-3%
Cc1ccc(S(=O)(=O)Nc2ccc(N(C)C)cc2)cc1	-3%	-24%	i	?	?	-7%
Nc1c(NC=O)c(=O)n(Cc2ccccc2)c(=O)n1Cc1ccccc1	12%	-2%	i	i	7%	-1%
CC(C)c1ccc(NC(=O)C(NS(=O)(=O)c2ccc3c(c2)CCC(=O)N3)c2ccccc2)cc1 (stereo not drawn)	/	21µM*	i	i	?	/
Cc1nn(CCO)c2ncc(C(=O)c3cc(Cl)ccc3O)cc12	-16%	1%	?	i	-26%	-6%
O=C(CN1C(=O)C2C3C=CC(C4CC34)C2C1=O)Oc1ccccc1 (stereo not drawn)	10%	5%	?	i	0%	19%
COc1ccc(OC)c(N=Cc2c(O)c3ccccc3oc2=O)c1	3%	?	i	i	?	1%
Cc1ccc(NC(=O)C2(C)CCN2C(=O)C2CCCCC2)cc1C (stereo not drawn)	24%	?	i	i	18µM*	18%

Screening results: PubChem, National Center for Advancing Translational Sciences (NCATS)
